Assay outcomes (PubChem BioAssay)
Pf growth 48h: inhibits P. falciparum growth in the first generation, 48 h | P. falciparum luciferase growth in erythrocytes, 48 h | Potency, µM (highest dose often 28.7 µM), most hits filed as inhibitors | 310,000 tested, 5.9% active
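Erythrocytes infected with P. falciparum carrying an integrated firefly luciferase reporter (2% hematocrit, 0.1% parasitemia final) were exposed to compounds in RPMI 1640 with 0.5% Albumax at 37 C, 5% CO2. Growth inhibition was scored as reduced luminescence.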
Shiga inhibitor: inhibitors of Shiga toxin in Vero cells | inhibition, % at 38.7 µM | 290,000 tested, 9.2% active | Vero cells, Shiga toxin protein synthesis inhibition reporter; in the data active = inhibition mostly above about 28%, no sharp cut-off; inactive = mostly below about 43%
Pf growth 96h: inhibits malaria parasite growth, 96 h; P. falciparum luciferase reporter growth, 96 h; Potency, µM (top dose mostly 28.7 µM), usual class: inhibitors; 320,000 tested, 6.9% active; AID 504834
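Delayed-death screen, second-generation endpoint: infected erythrocytes, 2% hematocrit, 0.05% parasitemia final; 96 hours at 37 C, 5% CO2; luciferase detection reagent; luminescence decrease equals reduced growth.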
HCV inh: inhibitors of hepatitis C virus infection; Huh7.5.1 HCVcc-Cre infection, luciferase reporter, 44 h; Potency, µM (titrated, usually from 41.8 µM), usual class: inhibitors; 340,000 tested, 3.4% active; AID 651820
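Whole-lifecycle infectious HCVcc-Cre system; cells 1,000/well, compound then virus (~0.5 moi) added 4 h after plating, 44 h culture. Luciferase read 15 sec following 15 min substrate incubation, room temp.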
CHX counter: counter-screen hit for Shiga toxin inhibitors, cycloheximide | max response, % | cell reporter, cycloheximide protein synthesis inhibition counterscreen | 300,000 tested, 12% active; in the data active = max response mostly above about 13%, no sharp cut-off; inactive = mostly below about 14%; note: read at 38.3 µM for the half of the compounds with a filed dose
HCMV inh: human cytomegalovirus inhibition; HFF cells, HCMV-luciferase reporter, 72 h; hits give low values; activity change, negative = inhibition, % at 57.5 µM; 410,000 tested, 4.5% active; AID 1259415; in the data active = activity change below about -60%; inconclusive = no clear call, values can overlap the other calls; inactive = above about -39%
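Human foreskin fibroblasts infected with luciferase-reporter HCMV at MOI 1 PFU/cell, compounds at two doses. Luciferase measured 72 h post infection; normalized to buffer-only basal and Salinomycin (10uM) controls.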
Hits are given with their value; i = inactive; ? = inconclusive; nt = not tested or not shown; [ ] = remark or other dose. Compounds with a hit are over-represented: about 21% of the library has one in this group of screens. Unless noted, calls come from the whole dose curve; as a rule, active = well fitted inhibition curve with a large enough effect; inconclusive = small, poorly fitted or top-dose-only effect, or another doubt; inactive = no such curve, though single readings can be large or run the other way.

SMILES | Pf growth 48h | Shiga inhibitor | Pf growth 96h | HCV inh | CHX counter | HCMV inh
Cc1cccc(C2Nc3ccccc3C(=O)N2CCc2ccccc2)n1 (stereo not drawn) | i | i | i | i | i | i
CC1CC=CC2C1C(=O)N(Cc1ccccc1)C2c1ccc(F)c(-c2ccc(N(C)C)cc2)c1 (stereo not drawn) | nt | i | nt | nt | i | nt
COc1ccc(-c2nnc3ccc(SCC(=O)N4CCOCC4)nn23)cc1 | i | i | i | i | i | i
Cc1cccc(C)c1NC(=S)NC1CCCCC1 | i | i | 10µM | i | i | i
CC1=C(C(=O)Nc2ccccc2)C(c2cccn2C)n2ncnc2N1 (stereo not drawn) | nt | nt | nt | nt | nt | i
COc1ccccc1-c1csc2ncnc(Sc3nnnn3C)c12 | ? | nt | ? | nt | nt | -74
Cc1ccc(CS(=O)(=O)c2ncc(Cl)c(C(=O)Nc3nc4ccc(C)cc4s3)n2)cc1 | nt | nt | nt | nt | nt | -107.0
O=C1/C(=C\c2ccccc2)SC(=S)N1CCC(=O)N1CCCCC1CCO (stereo not drawn) | ? | 39 | ? | i | 35 | -86
O=C(NCCOc1ccccc1F)C1CCC(=O)N(CCc2cccc(F)c2)C1 (stereo not drawn) | ? | i | 14.7µM | i | i | ?
C=C(C)COc1ccc(-c2ncnc(C(F)(F)F)c2-c2ccc(OC)cc2)c(O)c1 | 1.7µM | i | 0.93µM | ? | i | i
CN(CCCN1c2ccccc2CCc2ccccc21)CC(=O)c1ccc(Cl)cc1 | i | i | 15µM | nt | i | nt
Cc1cc(NC(=O)CSc2nnc(-c3ccco3)n2C)no1 | ? | nt | i | i | nt | -60.4
O=C(Nc1cc(Cl)ccc1O)c1cc2nc(-c3ccc4c(c3)OCO4)cc(C(F)(F)F)n2n1 | nt | nt | nt | nt | nt | i
O=C(C[N+]1(CC#Cc2ccccc2)CCCCC1)c1ccccc1 | 9.3µM | i | ? | i | i | i
CCOC(=O)c1noc2c1CCC2 | nt | nt | nt | nt | nt | i
Cc1cccc(Cc2nnc(CCC(=O)N(CC3CC3)CC3CCCO3)o2)c1 (stereo not drawn) | i | 57.9 | ? | i | 47.4 | i
CC(C)CCn1c(-c2nonc2N)nc2ccccc21 | i | i | i | 11µM | i | ?
Cc1ccc(C)c(NC(=O)CCc2nc3cccnc3n2Cc2cccs2)c1 | nt | nt | nt | nt | nt | i
Cc1cccc(N2CCc3c2nc2ccc(Br)cc2c3N)c1 | ? | i | i | 10µM | 16.3 | ?
CC(C)CC1NC(=O)c2ccccc2-n2c1nc1ccc(F)cc1c2=O (stereo not drawn) | i | nt | i | i | nt | i
COC(=O)c1sc2cccc(F)c2c1S(=O)(=O)N1CCN(c2cccc(C)c2)C(C)C1 (stereo not drawn) | nt | nt | nt | nt | nt | i
CCOc1ccc(NC(C(=O)Nc2cccc(C(C)=O)c2)c2ccccc2)cc1 (stereo not drawn) | i | i | ? | i | i | i
CCc1ccccc1NC(=O)c1nc(-c2ccncc2)no1 | nt | nt | nt | nt | nt | i
COc1ccccc1NC(=O)c1ccc(CN2CCOCC2)cc1 | i | i | ? | i | i | i
COc1cc(NS(=O)(=O)c2ccc(NC(=S)NC(=O)c3sc4ccccc4c3Cl)cc2)nc(OC)n1 | i | i | 12µM | i | i | i
SMILES | Pf growth 48h | Shiga inhibitor | Pf growth 96h | HCV inh | CHX counter | HCMV inh
N#Cc1cnc(NOCc2ccc(Cl)cc2)nc1 | i | i | i | i | i | i
CN(C)c1ccc(CNC(=O)CCCN2C(=O)CCn3nc(-c4cn(C)c5ccccc45)cc32)cc1 | nt | nt | nt | nt | nt | i
Cc1ccc(S(=O)(=O)c2nc(-c3ccco3)oc2SC(C)c2ccccc2)cc1 (stereo not drawn) | nt | nt | nt | nt | nt | i
Cc1ccc(NC(=O)CCN2C(=O)C3C4CCC(C4)C3C2=O)cc1[N+](=O)[O-] (stereo not drawn) | i | i | i | nt | i | i
O=c1c2ccccc2n(Cc2c(F)cccc2Cl)c(=O)n1Cc1ccccc1 | nt | nt | nt | nt | nt | i
CN1CCN(CCCNC(=O)c2ccc3c(Cl)c4c(nc3c2)CCCC4)CC1 | ? | i | i | 10µM | i | ?
O=c1[nH]c(=O)n(-c2ccc(F)cc2)c2c1C(C(F)(F)F)(C(F)(F)F)N=C(c1ccc(F)cc1)N2 | ? | i | 12µM | 13µM | i | -99
CCOC(=O)C1CCN(CC(O)COc2ccc(S(=O)(=O)N3CCCC3)cc2[N+](=O)[O-])CC1 (stereo not drawn) | 8.28µM | nt | ? | i | nt | i
Cc1ccc(S(=O)(=O)C[C@@H]2OC[C@H](Cc3ccccc3)N2S(=O)(=O)c2ccc(C)cc2)cc1 | nt | nt | nt | nt | nt | -61
COc1ccc(NC(=O)c2ccc(-c3c(C)noc3C)c3ccoc23)cc1 | nt | nt | nt | nt | nt | i
COc1ccc(CCNC(=O)c2cc3c(=O)[nH]c4ccc(C)cc4c3s2)cc1OC | nt | nt | nt | nt | nt | i
Cc1nc2ccc(S(=O)(=O)Nc3cc(-c4nc5cccnc5s4)ccc3C)cc2s1 | i | 85.4 | i | i[8.37 µM] | 74.9 | i
OCC1CCCN(c2nc(CN3CCCCC3)nc3scc(-c4ccccc4)c23)C1 (stereo not drawn) | i | i | ? | ? | i | ?
COc1c2c(c(OC)c3ccccc13)[C@]1(OC2)O[C@H](CCO)C[C@H](O)[C@H]1O | nt | nt | nt | nt | nt | i
Cc1ccccc1-c1csc(C(O)(c2ccccc2)C(F)(F)F)n1 (stereo not drawn) | nt | nt | nt | nt | nt | i
COc1ccc(CNC(=O)C(C)n2nc(C)c3c(C)n(-c4ccc(C)cc4)nc3c2=O)cc1 (stereo not drawn) | 13µM | i | i | ? | i | -68
C=CCNc1ncnc2c1[nH]c1ccc(Cl)cc12 | ? | 82 | nt | ? | 37 | -97
C[C@H](CO)N1C[C@H](C)[C@@H](CN(C)S(=O)(=O)c2cn(C)cn2)Oc2ccc(NS(=O)(=O)c3ccccc3)cc2C1=O | nt | nt | nt | i | nt | i
CCOC(=O)C1(Cc2cccc(Cl)c2)CCCN(C(=O)c2ccc(COC)s2)C1 (stereo not drawn) | ? | i | i | i | 20 | i
CCC(=O)Nc1nc2ccc(NC(=O)COc3ccccc3)cc2s1 | i | i | i | i | i | nt
O=C(Cn1cnc(S(=O)(=O)N2CCCC2)c1)Nc1ccc(OC(F)(F)F)cc1 | i | i | ? | i | i | i
CC1(C)CC(N2CCN(c3ccccc3)CC2)=CC(=[N+]2CCCC2)C1 | 1.65µM | i | i | ? | i | -98.3
CC(C)(C)SCCNC(=O)CN(c1ccccc1)S(=O)(=O)c1ccc(F)cc1 | ? | i | i | i | i | i
Cc1ccc(-c2nnc(-c3ccccc3Br)o2)cc1 | i | nt | i | i | 37.6 | i
CCOC(=O)C1=CCN(S(=O)(=O)c2ccc(Br)cc2)C1c1ccc(F)cc1 (stereo not drawn) | nt | nt | nt | nt | nt | i
SMILES | Pf growth 48h | Shiga inhibitor | Pf growth 96h | HCV inh | CHX counter | HCMV inh
CC(=O)c1cnc(N(C)C)s1 | i | i | 13.1µM | i | i | i
COc1ccccc1NC(=O)C1CCCN(S(=O)(=O)c2ccc3c(c2)CC(C)N3C(C)=O)C1 (stereo not drawn) | ? | i | i | ? | i | i
CCSc1nc2c(c(=O)n1-c1ccc(F)cc1)SCC2 | ? | i | 2.9µM | i | i | i
Cn1c(=O)c2[nH]c(CCNC(=O)c3ccccc3)nc2n(C)c1=O | nt | nt | nt | i | nt | i
O=C(Nc1ccccc1Cl)c1cc(S(=O)(=O)N2CCCCC2)ccc1N1CCOCC1 | 9.3µM | i | 5.9µM | ? | i | i
O=C(CCCOc1ccccc1)NC1CCCc2ccccc21 (stereo not drawn) | i | i | i | i | i | i
Cc1n[nH]c(C)c1S(=O)(=O)N(CC(=O)Nc1ccc2c(c1)OCCO2)c1ccc(C(C)C)cc1 | nt | i | ? | ? | 26.0 | i
CCn1c(=O)n(CCc2ccccc2)c(=O)c2c3c(sc21)CCCC3 | nt | i | ? | i | i | i
Cc1ccc(-c2nc(S(=O)(=O)c3ccc(C)cc3)c(SCC(=O)Nc3ccc(F)cc3)o2)cc1 | nt | nt | nt | nt | nt | i
Cc1ccc(Cc2nc3ccccc3nc2SCC(=O)N2CCCc3ccccc32)cc1 | nt | nt | nt | nt | nt | i
O=C(NC(=O)c1ccc(F)cc1F)Nc1ccc(Cl)cc1 | 5.2µM | i | i | i | i | i
